# Source: PubChem BioAssay
# This is a sample that favours compounds with a hit; in the whole collection about 3.3% have one here.
# D3 antag = qHTS of D3 Dopamine Receptor Antagonist: qHTS; D(3) dopamine receptor (Homo sapiens), P35462; D3R cells, DiscoveRx beta-arrestin luminescence, antagonist mode; hits give low values; max response, negative = inhibition, %; 2.5% of 360,000 active; AID 652054, 2013; in the data active = max response below about -50%; inconclusive = no clear call, values can overlap the other calls; note: % is set by controls: 0 for no effect and ±100 for the full control effect
# Target sequence (P35462 whole entry, looked up): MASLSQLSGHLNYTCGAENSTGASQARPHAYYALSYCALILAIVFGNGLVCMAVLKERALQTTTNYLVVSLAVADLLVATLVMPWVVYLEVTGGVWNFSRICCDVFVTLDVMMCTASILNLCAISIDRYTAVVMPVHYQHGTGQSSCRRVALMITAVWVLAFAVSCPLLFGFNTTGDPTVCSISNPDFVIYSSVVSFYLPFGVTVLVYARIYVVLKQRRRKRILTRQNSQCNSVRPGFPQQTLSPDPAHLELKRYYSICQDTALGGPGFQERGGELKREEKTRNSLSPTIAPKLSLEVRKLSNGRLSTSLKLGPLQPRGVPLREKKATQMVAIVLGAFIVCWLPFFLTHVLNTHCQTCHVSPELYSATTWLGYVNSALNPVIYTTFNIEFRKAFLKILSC
#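 Cells expressing the human receptor were seeded at 1500 cells/well, incubated overnight at 37 degrees C in 5% CO2, then exposed to library compounds with dopamine controls for 90 minutes at 37 degrees C before luminescent detection.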
# PI5P4Ka inh = qHTS for Inhibitors of phosphatidylinositol 5-phosphate 4-kinase (PI5P4K); Phosphatidylinositol 5-phosphate 4-kinase type-2 alpha (Homo sapiens), P48426; PI5P4Kalpha enzyme, ADP-Glo luminescence, 60 min; hits give low values; max response, %; 1.2% of 330,000 active; AID 652105, 2013; active = max response of -50% or lower; inconclusive = between -30% and -50%; inactive = -30% or higher; note: value at the top dose of about 77 µM; % is set by controls: 0 for no effect and ±100 for the full control effect
#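 Human PI5P4Kalpha with substrate in 0.038 M HEPES pH 7.4, 0.28 mM EGTA, 0.1% CHAPS, 5% DMSO; reaction started with 5 microM ATP (final), 60 min at room temperature. ADP formed read by ADP-Glo luminescence.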
# LDHA block = qHTS assay for inhibitors of human lactate dehydrogenase | purified LDHA, NADH/diaphorase-resazurin fluorescence; hits give low values | L-lactate dehydrogenase A chain (Homo sapiens), P00338 | 0.15% of 480,000 active | activity change, % (values are at about 110 or 230 µM); in the data active = activity change below about -30%; inconclusive = mostly about -25% to -30%;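 note: plate controls were DMSO wells for no effect and wells without enzyme for full effect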
#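 LDH5 2 nM; NADH 0.06 mM, pyruvate 0.2 mM; 200 mM Tris pH 7.4, EDTA, Tween-20; 5 min RT. Detection: diaphorase 0.133 mg/mL + resazurin 37 µM, fluorescence ex540/em590 at 0 and 20 min; normalized to enzyme-free and DMSO wells.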
# DRD3 agonist = qHTS of D3 Dopamine Receptor Agonist: qHTS; max activation, %; D(3) dopamine receptor (Homo sapiens), P35462; 0.58% of 410,000 active; D3R DiscoveRx beta-arrestin cells, luminescence, 90 min; in the data active = max activation above about 30%; note: 0% is about no effect
#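 Agonist-mode cell screen: cells plated at 1500/well and incubated overnight at 37 °C, then exposed to library compounds for 90 min at 37 °C. Detection reagent was added for 30–60 min at room temperature, and luminescence was read.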
# PI4K2A inh = qHTS for small molecular inhibitors of PI4K2A; Phosphatidylinositol 4-kinase type 2-alpha (Homo sapiens), Q9BTU6; purified PI4K2A, ADP-Glo luminescence, 1 h; hits give low values; activity change, negative = inhibition, % at 76.9 µM; 0.13% of 420,000 active; in the data active = activity change below about -50%; inconclusive = mostly about -30% to -49%;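 note: -100% = wells without enzyme as full effect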
#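 PI4K2A activity was measured by ADP-Glo luminescence: enzyme (4 ug/mL stock) and phosphatidylinositol (1.2 mM stock) in Tris pH 7.5/MgCl2/EGTA/Triton X-100 buffer were reacted with ATP (300 microM stock) for one hour at ambient temperature.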
# The depositor's hits bear a star; ? = inconclusive; . = no result shown.
SMILES,D3 antag,PI5P4Ka inh,LDHA block,DRD3 agonist,PI4K2A inh
O=c1c(CN2CCN(c3ccccn3)CC2)coc2ccccc12,-21,5,-21,8,0
Cc1cc(C)c2ccc(C(=O)O)nc2c1O,-63*,?,11,-6,-6
Cc1ccc(NC(=O)NCCN2CCCCC2)cc1,-17,6,1,-22,-3
COc1cc(OC)cc(C(=O)NC2CC3CCC(C2)N3Cc2ccco2)c1 (stereo not given),-91*,-7,-6,-10,-2
CCc1ccc(NC(=O)[C@@H](NC(=O)[C@@H]2Cc3ccccc3CN2)C(C)CC)cc1 (stereo not given in full),?,-2,-10,-14,1
CCNc1nc(SCC(N)=O)nc2sc3c(c12)CCN(C)C3,0,11,6,-7,-1
CCCn1nc(C(=O)Nc2ccc(OC)c(OC(F)F)c2)c2ccccc2c1=O,.,.,2,.,.
CCCN(CCC)C(=O)CSc1nc2n[nH]c(C)c2c(=N)n1-c1ccc(OCC)cc1,-50*,-1,1,2,6
Cc1ccnc(SCC(=O)Nc2oc(-c3ccccc3)c(-c3ccccc3)c2C#N)n1,-5,6,0,4,-3
COc1ccc(N/C=C2\CCc3ccccc3C2=O)cc1,11,?,8,2,-66*
CCOC(=O)c1cnc2ccc(OCC)cc2c1N1CCN(c2ccccc2OC)CC1,69,19,6,34*,-5
CCN(CC)CCOC(=O)c1ccc(N/C=C(/C#N)c2nc(-c3ccc4c(c3)OCO4)cs2)cc1,-2,-53*,-4,10,0
COC(=O)[C@@]12C[C@@H](CC(=O)NCc3ccc(C)o3)C(=O)N(Cc3ccccc3)C1=CCC(C)(C)C2,-16,-17,1,-10,4
O=C(NCCNC1CCC(c2ccccc2)CC1)c1ccc(F)cc1 (stereo not given),-92*,2,-17,-35,2
COc1ccc(OC)c(-n2c(-c3cc(-c4ccc(F)cc4)n[nH]3)n[nH]c2=S)c1,-81*,-18,-11,-3,0
Cc1cc2oc(=O)cc(CN3CCC(C)CC3)c2cc1C,-72*,1,0,-12,2
CCN(CC)CCCNC(=O)C1c2ccccc2Oc2ccccc21,-7,-2,-6,-8,6
O=C(OCN1C(=O)c2ccccc2C1=O)C1CCCCC1,14,15,-2,0,9
COc1ccccc1N=c1oc2cc(O)ccc2cc1C(=O)NCC1CCCO1 (stereo not given),19,.,14,2,-11
COc1ccccc1N1CCN(C(=O)C2CCCN(c3ncnc4c3nc3n4CCCCC3)C2)CC1 (stereo not given),43,0,2,0,-2
Cc1ccc(S(=O)(=O)NCCC(=O)N2CCN(C/C=C/c3ccccc3)CC2)cc1,20,-3,-5,0,2
N#CCCCCn1c(-c2cncs2)nc2ccccc21,-56*,-8,-3,-3,1
CN1CCc2c(sc(/N=C/c3c[nH]c4ccccc34)c2C(N)=O)C1,-52*,2,1,-21,-6
Cc1ccc(-c2nn(-c3cccc(F)c3)cc2CN(Cc2nccn2C)C(C)C)o1,-3,-2,0,3,3
COc1ccc(-c2cc(C(=O)Nc3nc4c(C)cccc4s3)c3ccccc3n2)cc1OC,26,.,4,33*,6
SMILES,D3 antag,PI5P4Ka inh,LDHA block,DRD3 agonist,PI4K2A inh
O=C1NN(c2ccc(F)cc2)C(=O)/C1=C/c1cccs1,-63*,-11,-6,-6,-6
CC(NC(=O)/C(=C/c1ccc(Cl)cc1)NC(=O)c1ccco1)C(=O)O (stereo not given),.,.,-12,.,.
COc1cc(/C=C/C(=O)O)c(Br)c(Br)c1OC(C)C,.,.,0,.,.
COc1ccc(C(=O)C(Br)C(=O)c2ccc(OC)cc2)cc1,.,.,-8,.,.
CC[C@@]12C(=O)N(c3ccc(C)cc3)C(=O)N1[C@H](c1cccc(C)c1)[C@@H]1C(=O)N(Cc3ccccc3)C(=O)[C@@H]12,0,2,5,30*,0
O=[N+]([O-])c1ccc(C[n+]2cccc3ccc4cccnc4c32)cc1,0,-58*,4,-3,3
Fc1ccccc1N1CCN(c2ncnc3c2nc2n3CCCCC2)CC1,.,.,-5,7,-3
O=c1[nH]c2cc([N+](=O)[O-])c(NCCO)c([N+](=O)[O-])c2[nH]1,-59*,?,1,-18,-11
CC(C)CSC1=NSC2=NC(=O)/C(=C\c3coc4ccccc4c3=O)C(=N)N12,10,?,-6,13,1
O=C1NC(=S)S/C1=C/c1ccc(N2CCOCC2)o1,-21,-53*,9,3,-12
O=C1CCCN1C(=O)COc1ccccc1[N+](=O)[O-],-3,-1,-6,38*,1
CCn1nc(C(=O)N(C)Cc2cccc(OC)c2)c2ccccc2c1=O,.,.,6,.,.
CCOc1ccc(NC(C)c2cc(Cl)ccc2O)cc1 (stereo not given),-52*,6,5,-8,6
Fc1ccc(CNC(=S)Nc2cccc3ccccc23)cc1,.,.,-5,.,.
COc1ccc(Cl)cc1NC(=O)CCCn1nc(-n2cccc2)c2c(C)cc(C)nc21,.,.,3,.,.
CS(=O)(=O)NCCc1ccc(C(=O)COc2ccc(Cl)c(Cl)c2)s1,.,.,2,.,.
C[C@@H]1COc2cc(N3CCSCC3)ccc2S(=O)(=O)N1C,.,.,.,.,-1
CCCOc1ccccc1-n1sc2c(c1=S)-c1cc(OC)cc3c1N(C(=O)C3=O)C2(C)C,-57*,1,-1,-12,8
O=C(CNC(=O)c1nc[nH]c1C(=O)N1CCNCC1)OCc1ccccc1,3,0,0,13,-3
O=C(CSc1nnc(SCC(=O)c2ccco2)s1)c1ccco1,12,-62*,-2,-1,-13
O=C(CSc1nc(Cl)nc2nc[nH]c12)Nc1cccc(F)c1,.,.,-5,.,.
O=C(O)c1ccc(-n2c(=O)c3ccccc3c3ccccc3c2=O)cc1,-20,-1,-12,9,1
CN1CCN(C(=O)C2=C[C@@H](c3csc4ccccc34)C[C@@H](OCc3ccc(CO)cc3)O2)CC1,-72*,18,-3,-45,0
COc1ccccc1-c1noc(CCC(=O)Nc2cc(C(F)(F)F)ccc2Cl)n1,-10,.,-6,30*,-1
COCCCNCCCCOc1ccc(OCc2ccccc2)cc1,-11,3,-18,-2,-2
Cc1cc(/C=C(/C#N)c2nc3ccccc3[nH]2)cc(C)c1O,.,.,1,.,.
COc1cc(C(=O)OCCc2cc3ccccc3c(=O)o2)cc(OC)c1OC,63,0,-18,34*,-2
